9 molecules from PubChem BioAssay can be followed below.

A short description of assay [1]: small molecules captured by biotinylated probe aFSTL3 – biochemical, small-molecule microarray, fluorescence 635/667, stem cell growth factor project, primary screen (AID 1064).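 Note: measures binding of the biotinylated anti-FSTL3 antibody to printed compounds.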 The following applies: higher = more signal.
Assay [2] is described as follows: binders from COS7 lysate, DM2A8 probe, primary screen, torsin A project, cell lysate, small-molecule microarray, fluorescence 635/667 (AID 1065). To be noted: higher = more signal, COS7 lysate expressing mutant human TOR1A.
Assay [3] can be described thus: small molecules captured by biotinylated probe aFGF2 – biochemical, small-molecule microarray, fluorescence 635/667, stem cell growth factor project, primary screen (AID 1067).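 Note: measures binding of biotinylated aFGF2 protein to printed compounds on slides; z-score merges feature fluorescence and signal-to-noise across triplicate slides.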 To be noted: higher = more signal.
Assay [4] in a line: small molecules captured by biotinylated probe aFGF10 – biochemical, small-molecule microarray, fluorescence 635/667, stem cell growth factor project, primary screen (AID 1071).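 Note: score merges 667 nm spot intensity and signal to noise from triplicate slides.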 To be noted: higher = more signal.
Assay [5] concerns the target Neurogenic locus notch homolog protein 2 (Homo sapiens) (UniProt Q04721). Nature of the assay: small molecules binding Notch2 protein – biochemical, small-molecule microarray, 635 nm fluorescence, stem cell growth factors, primary screen (AID 1073). To be noted: higher = more signal.
In assay [6] the target is Pro-neuregulin-1, membrane-bound isoform (Homo sapiens) (UniProt Q02297). Description: small molecules binding neuregulin-1 protein – biochemical, small-molecule microarray, fluorescence 635/667, psychiatric disease protein project, primary screen (AID 1075).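 Note: score combines 667 nm spot fluorescence with signal to noise.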 The following applies: NRG1 binding, 635 nm fluorescence, higher = more signal.
Assay [7] relates to Neuregulin-1 EGF-like domain. Nature of the assay: small molecules binding NRG1 EGF domain – biochemical, small-molecule microarray, 635 nm fluorescence, primary screen (AID 1081).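 Note: binding of the protein to compounds printed on small-molecule microarray slides.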 To be noted: higher = more signal.
Assay [8] is described as follows: FRG1 expression reporter modulators in myotubes – cell-based, C2C12 myotubes, firefly/Renilla luciferase, luminescence, FRG1 inhibition for FSHD, primary screen (AID 1084). To be noted: FRG1 promoter luciferase, higher = more signal, called active from +8 up or from −8 down.
Assay [9] is described as follows: small molecules captured by biotinylated probe aFST – biochemical, small-molecule microarray, fluorescence 635/667, stem cell growth factor project, primary screen (AID 1086).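 Note: score merges 667 nm fluorescence with signal-to-noise of each printed compound spot.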 To be noted: higher = more signal.
Assay [10] is described as follows: binders of probe aHhip on microarray, primary screen, stem cell growth factor project, biochemical, small-molecule microarray, fluorescence 635/667 (AID 1087).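 Note: score merges spot fluorescence at 667nm with spot signal to noise ratio.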 To be noted: higher = more signal.
Assay [11] relates to PRMT1 (protein arginine N-methyltransferase 1). Description: small molecules binding arginine methyltransferase PRMT1 – biochemical, small-molecule microarray, 635 nm fluorescence, primary screen (AID 1088).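 Note: binding of Prmt1 protein to compounds spotted on small-molecule microarray slides.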 To be noted: higher = more signal.
A short description of assay [12]: growth effects on S. cerevisiae YJM789 – YJM789 clinical isolate, OD600, 24 h, basal, primary screen (AID 1089).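 Note: growth of clinical yeast isolate S. cerevisiae YJM 789 seeded 1000 cells per well; test concentration not given here.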 The following applies: higher = more signal, called active from +8 up or from −8 down.
Assay [13] in a line: S. pombe growth modifiers, basal conditions – strain 972, OD600, 24 h, no modulator, primary screen (AID 1090).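 Note: basal condition with compound alone and no growth modifier present; test concentration not given here.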 To be noted: S. pombe 972 growth, higher = more signal, called active from +8 up or from −8 down.
Assay [14] can be described thus: budding yeast growth modifiers under rapamycin – strain BY4716, OD600, 96 h, primary screen (AID 1091). Note: test concentration not given here. To be noted: S. cerevisiae BY4716 + rapamycin, higher = more signal, called active from +8 up or from −8 down.
The target of assay [15] is Torsin-1A-interacting protein 2 (Homo sapiens) (UniProt Q8NFQ8). Nature of the assay: small molecules binding lysate-expressed LULL1 – cell lysate, human LULL1 lysate, 635/667 nm fluorescence, primary screen (AID 1092).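 Note: score merges per-feature 667 nm fluorescence with signal-to-noise.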 The following applies: small-molecule microarray, hLULL1 lysate binding, 635 nm fluorescence; higher = more signal.
Assay [16] in a line: optical density change of DRC41 E. coli – strain DRC41, OD650, 24 h, E. coli filamentation project, primary screen (AID 1093).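 Note: MC1000 strain lacking acrAB efflux and sulA so SOS filamentation is blocked; test concentration not given here.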 The following applies: E. coli DRC41 growth, higher = more signal, called active from +8 up or from −8 down.
The nature of assay [17]: probe aLefty2 binding to arrayed compounds – biochemical, biotinylated probe, 635/667 nm fluorescence, primary screen (AID 1094).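 Note: score merges spot fluorescence near 667 nm with spot signal-to-noise ratio.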 The following applies: small-molecule microarray, higher = more signal.
The test system of assay [18] is Noggin (protein binding on small-molecule microarray). Nature of the assay: small molecules binding Noggin protein – biochemical, 635/667 nm fluorescence, primary screen (AID 1095).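 Note: score merges 667 nm feature fluorescence with signal to noise over triplicate slides.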 To be noted: 635 nm fluorescence, higher = more signal.
For assay [19], the target named is Neurogenic locus notch homolog protein 3 (Homo sapiens) (UniProt Q9UM47). Description: small molecules binding NOTCH3 protein – biochemical, 635/667 nm fluorescence, primary screen (AID 1096). To be noted: small-molecule microarray, 635 nm fluorescence, higher = more signal.
Assay [20] is described as follows: probe aEGFR binding to arrayed compounds – biochemical, biotinylated probe, 635/667 nm fluorescence, primary screen (AID 1097).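 Note: probe is a biotinylated anti-EGFR antibody binding compounds printed on slides; score combines fluorescence near 667 nm and signal to noise of each spot.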 The following applies: small-molecule microarray, higher = more signal.

Activity calls are given as the source filed them.

Chain of Neurogenic locus notch homolog protein 3 (Homo sapiens) (Q9UM47 whole entry, looked up): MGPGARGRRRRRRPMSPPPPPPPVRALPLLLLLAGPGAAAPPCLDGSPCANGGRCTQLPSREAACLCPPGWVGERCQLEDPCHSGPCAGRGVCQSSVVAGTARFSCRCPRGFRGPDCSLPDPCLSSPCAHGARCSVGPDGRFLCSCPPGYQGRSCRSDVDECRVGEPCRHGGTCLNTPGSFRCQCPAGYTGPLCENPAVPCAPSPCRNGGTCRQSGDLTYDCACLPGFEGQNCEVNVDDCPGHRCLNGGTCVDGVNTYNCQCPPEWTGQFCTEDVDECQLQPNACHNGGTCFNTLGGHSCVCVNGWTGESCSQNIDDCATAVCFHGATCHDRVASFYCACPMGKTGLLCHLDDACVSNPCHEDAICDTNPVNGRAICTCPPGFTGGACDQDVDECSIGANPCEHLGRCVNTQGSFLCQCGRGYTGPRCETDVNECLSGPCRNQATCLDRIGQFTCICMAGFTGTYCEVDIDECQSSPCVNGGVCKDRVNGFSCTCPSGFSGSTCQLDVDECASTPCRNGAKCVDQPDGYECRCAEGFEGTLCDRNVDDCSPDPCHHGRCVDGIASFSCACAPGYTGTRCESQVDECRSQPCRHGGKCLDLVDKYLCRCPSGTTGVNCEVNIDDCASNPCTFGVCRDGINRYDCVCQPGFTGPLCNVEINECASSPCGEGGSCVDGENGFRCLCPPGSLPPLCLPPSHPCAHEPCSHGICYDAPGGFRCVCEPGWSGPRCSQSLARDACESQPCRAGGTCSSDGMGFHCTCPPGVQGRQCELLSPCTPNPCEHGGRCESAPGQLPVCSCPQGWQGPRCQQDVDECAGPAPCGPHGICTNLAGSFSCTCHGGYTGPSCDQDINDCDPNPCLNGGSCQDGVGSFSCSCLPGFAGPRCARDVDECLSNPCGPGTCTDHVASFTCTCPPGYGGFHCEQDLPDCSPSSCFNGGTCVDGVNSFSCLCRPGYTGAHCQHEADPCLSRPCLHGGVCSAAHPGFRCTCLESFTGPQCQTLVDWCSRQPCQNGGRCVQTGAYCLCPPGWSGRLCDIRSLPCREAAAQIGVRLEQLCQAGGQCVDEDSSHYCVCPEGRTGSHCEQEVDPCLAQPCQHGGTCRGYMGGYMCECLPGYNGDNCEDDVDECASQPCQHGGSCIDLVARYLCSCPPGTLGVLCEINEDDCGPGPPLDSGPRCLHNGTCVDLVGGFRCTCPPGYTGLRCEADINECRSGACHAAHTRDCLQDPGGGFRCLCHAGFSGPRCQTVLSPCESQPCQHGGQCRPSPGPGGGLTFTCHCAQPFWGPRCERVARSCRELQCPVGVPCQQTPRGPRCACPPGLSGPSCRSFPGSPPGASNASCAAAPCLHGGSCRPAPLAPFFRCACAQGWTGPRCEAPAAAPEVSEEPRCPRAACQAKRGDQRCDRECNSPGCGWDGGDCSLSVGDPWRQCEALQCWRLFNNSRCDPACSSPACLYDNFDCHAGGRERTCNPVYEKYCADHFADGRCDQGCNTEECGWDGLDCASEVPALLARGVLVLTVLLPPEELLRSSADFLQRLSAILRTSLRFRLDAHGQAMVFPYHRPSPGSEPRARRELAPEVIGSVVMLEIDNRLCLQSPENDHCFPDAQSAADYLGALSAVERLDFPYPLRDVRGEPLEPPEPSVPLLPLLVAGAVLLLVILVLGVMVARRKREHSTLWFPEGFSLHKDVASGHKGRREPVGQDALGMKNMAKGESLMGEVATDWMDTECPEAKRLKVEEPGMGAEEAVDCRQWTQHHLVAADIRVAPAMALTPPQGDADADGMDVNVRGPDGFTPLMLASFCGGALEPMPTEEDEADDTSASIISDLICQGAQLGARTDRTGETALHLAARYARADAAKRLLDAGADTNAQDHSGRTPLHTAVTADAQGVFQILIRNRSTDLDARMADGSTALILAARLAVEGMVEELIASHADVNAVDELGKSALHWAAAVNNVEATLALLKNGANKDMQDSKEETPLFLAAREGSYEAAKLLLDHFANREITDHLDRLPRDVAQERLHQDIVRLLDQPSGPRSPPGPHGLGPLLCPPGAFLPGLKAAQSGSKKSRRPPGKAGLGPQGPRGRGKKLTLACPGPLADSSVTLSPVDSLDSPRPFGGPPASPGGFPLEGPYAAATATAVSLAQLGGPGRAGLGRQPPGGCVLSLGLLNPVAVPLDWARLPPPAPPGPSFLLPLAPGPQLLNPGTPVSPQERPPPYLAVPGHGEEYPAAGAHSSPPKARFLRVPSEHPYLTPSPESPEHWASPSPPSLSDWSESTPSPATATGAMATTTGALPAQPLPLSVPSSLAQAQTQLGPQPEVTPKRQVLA
Chain of Neurogenic locus notch homolog protein 2 (Homo sapiens) (Q04721 whole entry, looked up, canonical isoform): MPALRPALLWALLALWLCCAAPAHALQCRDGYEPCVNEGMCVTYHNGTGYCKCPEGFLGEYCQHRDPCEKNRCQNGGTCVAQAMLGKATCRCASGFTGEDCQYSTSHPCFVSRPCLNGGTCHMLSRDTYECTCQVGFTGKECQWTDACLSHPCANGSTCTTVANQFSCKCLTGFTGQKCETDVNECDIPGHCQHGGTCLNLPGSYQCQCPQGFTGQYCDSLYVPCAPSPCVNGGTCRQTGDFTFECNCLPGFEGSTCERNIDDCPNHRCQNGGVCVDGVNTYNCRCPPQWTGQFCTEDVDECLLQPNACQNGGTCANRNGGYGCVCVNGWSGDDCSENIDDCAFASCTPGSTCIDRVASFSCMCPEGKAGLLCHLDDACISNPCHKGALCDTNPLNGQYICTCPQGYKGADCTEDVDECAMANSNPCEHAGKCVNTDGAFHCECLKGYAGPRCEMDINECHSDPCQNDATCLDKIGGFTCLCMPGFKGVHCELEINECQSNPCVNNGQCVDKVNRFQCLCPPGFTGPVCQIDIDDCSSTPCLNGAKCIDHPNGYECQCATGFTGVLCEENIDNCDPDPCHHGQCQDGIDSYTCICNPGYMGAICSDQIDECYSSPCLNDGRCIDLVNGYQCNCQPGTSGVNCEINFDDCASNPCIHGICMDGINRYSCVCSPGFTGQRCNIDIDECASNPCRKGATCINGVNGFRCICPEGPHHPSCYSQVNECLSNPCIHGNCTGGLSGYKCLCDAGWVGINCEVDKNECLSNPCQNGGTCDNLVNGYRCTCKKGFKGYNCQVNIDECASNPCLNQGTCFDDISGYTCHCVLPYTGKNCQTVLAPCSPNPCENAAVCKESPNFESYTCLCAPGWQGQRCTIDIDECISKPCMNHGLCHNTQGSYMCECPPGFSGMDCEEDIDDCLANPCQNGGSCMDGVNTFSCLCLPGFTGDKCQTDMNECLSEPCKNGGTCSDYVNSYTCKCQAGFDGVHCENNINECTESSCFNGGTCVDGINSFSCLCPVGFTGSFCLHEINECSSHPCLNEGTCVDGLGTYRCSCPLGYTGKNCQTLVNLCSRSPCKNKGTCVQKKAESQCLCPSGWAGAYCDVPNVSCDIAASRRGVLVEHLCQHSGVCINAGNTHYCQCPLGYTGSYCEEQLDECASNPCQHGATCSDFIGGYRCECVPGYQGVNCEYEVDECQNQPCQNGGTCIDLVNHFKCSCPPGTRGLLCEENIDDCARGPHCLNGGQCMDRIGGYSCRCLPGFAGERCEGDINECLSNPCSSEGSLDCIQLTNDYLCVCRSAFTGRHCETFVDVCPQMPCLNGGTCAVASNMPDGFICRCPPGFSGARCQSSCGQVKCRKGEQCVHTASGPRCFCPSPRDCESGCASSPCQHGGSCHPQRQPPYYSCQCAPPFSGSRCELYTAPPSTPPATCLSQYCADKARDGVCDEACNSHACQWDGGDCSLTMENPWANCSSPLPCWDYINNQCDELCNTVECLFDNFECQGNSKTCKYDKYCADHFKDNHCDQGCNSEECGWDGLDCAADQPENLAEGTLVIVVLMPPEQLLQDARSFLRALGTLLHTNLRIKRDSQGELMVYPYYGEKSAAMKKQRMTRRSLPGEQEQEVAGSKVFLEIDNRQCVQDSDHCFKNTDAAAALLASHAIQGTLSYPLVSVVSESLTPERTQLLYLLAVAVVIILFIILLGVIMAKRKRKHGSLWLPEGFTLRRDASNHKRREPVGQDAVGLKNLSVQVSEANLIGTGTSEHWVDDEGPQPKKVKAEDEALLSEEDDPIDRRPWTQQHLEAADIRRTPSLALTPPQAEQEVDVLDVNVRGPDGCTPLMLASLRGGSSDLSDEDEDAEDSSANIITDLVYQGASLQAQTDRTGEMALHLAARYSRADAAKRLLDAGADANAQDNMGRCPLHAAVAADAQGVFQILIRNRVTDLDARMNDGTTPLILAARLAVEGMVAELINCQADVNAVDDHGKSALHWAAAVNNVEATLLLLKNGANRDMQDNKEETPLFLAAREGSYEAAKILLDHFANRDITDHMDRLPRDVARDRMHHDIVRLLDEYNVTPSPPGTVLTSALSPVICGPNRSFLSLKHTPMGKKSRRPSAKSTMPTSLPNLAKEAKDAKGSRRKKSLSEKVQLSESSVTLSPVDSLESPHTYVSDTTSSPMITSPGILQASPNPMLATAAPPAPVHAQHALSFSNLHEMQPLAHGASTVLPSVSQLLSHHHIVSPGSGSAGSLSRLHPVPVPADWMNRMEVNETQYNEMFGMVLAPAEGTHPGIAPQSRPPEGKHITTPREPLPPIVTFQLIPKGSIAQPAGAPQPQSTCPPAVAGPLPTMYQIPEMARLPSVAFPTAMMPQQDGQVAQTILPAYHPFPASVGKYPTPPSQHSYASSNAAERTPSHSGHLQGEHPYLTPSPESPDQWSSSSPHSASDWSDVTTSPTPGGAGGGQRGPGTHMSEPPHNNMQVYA

For `CC(C)(C)OC(=O)CC[C@@]1(C(=O)NCc2ccccc2)N=C(c2ccc(OCCCO)cc2)O[C@@H]1c1ccccc1N=[N+]=[N-]`, the composite z-score in assay [1] was 0.418; in assay [2], 0.559; in assay [3], 0.246; in [4], 0.885; in assay [5], 1.64; in assay [6], 1.75. Besides, the composite z-score in assay [7] was found to be 0.968; in assay [9], 1.13; in assay [10] it was 0.0115; in assay [11], 1.56; in assay [15], 3.25; in assay [17], 0.372. The composite z-score in assay [18] is 0.878; in [19], 1.05; in assay [20], 0.224. Further, the z-score is 1.16 (inactive) in assay [8]; 0.704 (inactive) in assay [12]; 0.501 (inactive) in assay [13]; 3.64 (inactive) in assay [14]; 0.516 (inactive) in assay [16].

Regarding `O=C(N1CCCCC1)[C@@]1(CCS(=O)(=O)c2ccccc2)COC(c2ccc(OCCCO)cc2)=N1`, the composite z-score in assay [1] was 1.02; in assay [2], 1.92; in [3] it was 0.237; in assay [4], 0.253; in [5], 1.03; in assay [6] it was 1.06. In addition, the composite z-score in assay [7] came to 1.32; in assay [9], 0.937; in [10] it was 0.0972; in assay [11], 1.54; in [15], 2.84; in [17], 0.369. The composite z-score in assay [18] is 1.04; in assay [19], 0.841; in assay [20], 0.219. The z-score in assay [8] was -3.51 (inactive); in assay [12] it was -0.612 (inactive); in assay [13], -1.25 (inactive); in assay [14], -0.0556 (inactive); in [16], 1.23 (inactive).

Take `COCCOC(=O)N1C(=O)[C@@]2(c3cc(C#CC4=CCCCC4)ccc31)[C@H](c1ccccc1OCCO)N1[C@H](c3ccccc3)[C@H](c3ccccc3)OC(=O)[C@H]1[C@@H]2C(=O)Nc1nc2ccccc2s1`: the composite z-score in assay [1] was -0.19; in assay [2] it was -0.0036; in assay [3], -0.0398; in assay [4], 0.359; in [5], 1.23; in assay [6] it was 0.953. The composite z-score in assay [7] was 1.08; in [9] it was 0.513; in assay [10], 0.0373; in [11], 1.29; in assay [15] it was 2.66; in assay [17] it was 0.0274. For the same molecule, the composite z-score in [18] was 1.05; in assay [19] it was 1.06; in assay [20], -0.0728. For the same molecule, the z-score is 1.41 (inactive) in assay [8]; 0.478 (inactive) in [12]; 0.615 (inactive) in [13]; 1.29 (inactive) in assay [14]; -0.15 (inactive) in assay [16].

Consider `CCCCO[C@H]1C[C@H]2C(I)=C[C@@H]1C(=O)[C@]21CO1`, for which the composite z-score in assay [1] was -0.329; in assay [2], 0.823; in assay [3], -0.0706; in [4] it was 0.0657; in assay [5], -0.361; in assay [6] it was -0.149. Besides, the composite z-score in assay [7] is -0.44; in [9], -0.323; in [10] it was -0.236; in [11], -0.429; in [15], -1.03; in [17], -0.126. In addition, the figures for the composite z-score in assay [18], in assay [19] and in assay [20] were 0.359, 0.0532 and -0.19, respectively. Further, the z-score is 1.43 (inactive) in assay [8]; -1.88 (inactive) in assay [12]; -4.81 (inactive) in [13]; -1.68 (inactive) in [14]; -1.25 (inactive) in [16].

For the molecule `CC(C)(C)N1CC=CC23O[C@@H]4C=CCOC(=O)[C@@H]4[C@H]2C(=O)N(CCCCCCO)[C@@H]3C1=O` (stereo not given in full), the composite z-score in assay [1] is 0.0157; in assay [2], -0.511; in assay [3] it was -0.178; in [4] it was -0.447; in [5], -0.947; in [6], -0.574. Further, the composite z-score in assay [7] was 1.36; in assay [9], -0.867; in assay [10], -0.284; in assay [11], -0.911; in assay [15] it was 1.39; in [17], -0.101. Also, the composite z-score is -1.27 in assay [18], -0.729 in assay [19] and -0.163 in assay [20]. Besides, the z-score in [8] was 0.212 (inactive); in assay [12], -1.54 (inactive); in assay [13] it was -1.27 (inactive); in assay [14], -0.369 (inactive); in assay [16], -0.351 (inactive).

For `CCCCCCCCCCC(O)C1C=CC2C(=O)N(C)C(=O)C2N1NC(=O)OC(C)(C)C` (stereo not given), the composite z-score in [1] was -0.318; in [2] it was -0.127; in assay [3], -0.0272; in assay [4] it was -0.293; in [5], 0.228; in assay [6] it was 1.03. The composite z-score in assay [7] was 0.465; in assay [9], 0.0478; in assay [10], -0.212; in assay [11] it was 0.76; in [15], 2.18; in assay [17] it was -0.0725. The values for the composite z-score in [18], in assay [19] and in assay [20] were -0.765, 0.0249 and -0.128, respectively. For the same molecule, the z-score in [8] was -0.218 (inactive); in assay [12], 0.258 (inactive); in [13], -16.5 (active); in assay [14] it was -1.97 (inactive); in [16], -2.14 (inactive).

Consider `CC(C)[Si](C#C[Si](C(C)C)(C(C)C)C(C)C)(O[C@H](C)c1cn([C@H](CO)Cc2ccccc2)nn1)C(C)C`, for which the composite z-score in [1] is -0.311; in assay [2], 0.585; in [3] it was -0.116; in assay [4], 0.215; in assay [5] it was 0.203; in [6] it was 0.183. For the same molecule, the composite z-score in assay [7] is 0.432; in assay [9] it was 0.513; in [10] it was -0.111; in [11] it was 0.857; in assay [15], 1.76; in assay [17] it was -0.0961. The composite z-score was -0.0066 in assay [18], 0.407 in assay [19] and -0.133 in assay [20]. In addition, the z-score is -1.06 (inactive) in [8]; -0.653 (inactive) in assay [12]; -0.644 (inactive) in [13]; -0.356 (inactive) in assay [14]; 1.51 (inactive) in assay [16].

In the case of `C=CCC(OC(C)=O)[C@@H]1[C@@H](N(Cc2cccc3ccccc23)C(=O)Cc2ccc(OC)cc2)c2cc(OCCCO)ccc2N1C(=O)c1ccc2ccccc2n1` (stereo not given in full), the composite z-score in assay [1] is -0.192; in assay [2], 0.0233; in [3], 0.0437; in assay [4] it was 0.11; in assay [5] it was -0.263; in assay [6], 0.836. The composite z-score in assay [7] is 0.154; in assay [9], 0.153; in assay [10], -0.152; in assay [11], 0.892; in assay [15], 1.2; in [17] it was -0.109. Also, the composite z-score in assay [18] is 0.201; in [19], 0.222; in assay [20], -0.144. Moreover, the z-score is -1.76 (inactive) in assay [8]; -0.482 (inactive) in assay [12]; 0.787 (inactive) in assay [13]; -1.24 (inactive) in assay [14]; -0.558 (inactive) in [16].

For `CCCC[C@@H]1C[C@H]1[C@@H](NC(=O)Cc1ccccc1)c1ccc(-c2ccccc2)cc1`, the composite z-score in assay [1] is -0.153; in [2], 0.0056; in assay [3] it was -0.0064; in assay [4], -0.165; in assay [5], 0.61; in assay [6] it was 0.212. Further, the composite z-score in assay [7] is 0.386; in [9], 0.482; in assay [10], -0.0237; in assay [11], 0.0706; in assay [15], 2.94; in [17] it was -0.0204. Besides, the composite z-score in [18] is -0.219; in assay [19] it was 0.0419; in [20], -0.125. Moreover, the z-score in assay [8] is 0.0529 (inactive); in [12], 0.341 (inactive); in [13], 0.373 (inactive); in assay [14], -0.116 (inactive); in assay [16], -0.255 (inactive).
